Hits are enriched below; roughly 3.7% of the tested compounds scored in any of these assays.
tim10-1 inh: inhibits growth of tim10-1 mutant yeast. S. cerevisiae tim10-1 ts strain growth, BacTiter-Glo, 24 h. inhibition, % at 20 µM. actives 2.2% (n = 330,000). AID 463190;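 active = inhibition of at least 40%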;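 also: mutant grown at 25 °C; 0% = DMSO wells with yeast and 100% = wells holding no yeast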
Rce1 inhib: inhibitors of yeast Ras-converting enzyme; Q03530; actives 0.27% (n = 290,000); calls only; AID 2563; yeast membranes, quenched prenylated peptide cleavage fluorescence;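 active = fall in fluorescence gain of 50% or more versus controls, with final raw signal at or below 3038400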;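 also: plate controls were neutral control wells for no effect and wells lacking membranes for full effect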
Target sequence (Q03530 whole entry, looked up): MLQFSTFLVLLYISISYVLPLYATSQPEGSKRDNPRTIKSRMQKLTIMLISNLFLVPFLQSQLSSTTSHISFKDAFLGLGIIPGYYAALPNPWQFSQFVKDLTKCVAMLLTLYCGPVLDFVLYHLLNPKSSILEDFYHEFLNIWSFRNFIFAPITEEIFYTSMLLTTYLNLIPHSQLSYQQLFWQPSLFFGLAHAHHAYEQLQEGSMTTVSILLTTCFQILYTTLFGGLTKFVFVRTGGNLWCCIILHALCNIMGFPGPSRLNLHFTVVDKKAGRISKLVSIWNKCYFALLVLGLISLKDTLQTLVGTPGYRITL
TIM10 inh: inhibits growth of TIM10 yeast strain | actives 1.4% (n = 330,000) | S. cerevisiae TIM10 strain growth, BacTiter-Glo luminescence, 24 h | inhibition, % at 10 µM;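 active = inhibition of 40% or more at the single tested concentration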;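 also: wild-type TIM10 isogenic control strain grown at permissive 25 °C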
PfHsp90 set2: inhibits growth of yeast expressing Plasmodium falciparum Hsp90; S. cerevisiae expressing PfHsp90, BacTiter-Glo ATP, 48 h; yeast lacking PDR1 and PDR3 efflux regulators; inhibition, % at 9.4 µM; actives 0.32% (n = 310,000); AID 504621;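 active = every replicate shows inhibition above about 80%, whatever the replicate mean, limit read from the data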;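 also: 0% = DMSO neutral controls and 100% = 20 µM radicicol positive controls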
tim23-1 inh: inhibits growth of tim23-1 mutant yeast; S. cerevisiae tim23-1 growth, BacTiter-Glo luminescence, 24 h; inhibition, % at 20 µM; actives 1.3% (n = 330,000);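 active = growth inhibition of the mutant yeast at or above 50%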;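 also: temperature-sensitive mutant grown at 25 °C; plate controls were DMSO-treated mutant yeast for no effect and medium wells lacking yeast for full effect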
tim23-1 conf: tim23-1 yeast growth inhibition, confirmed. AID 463218. actives 83% (n = 4,400). S. cerevisiae tim23-1 growth, BacTiter-Glo luminescence, 24 h. shares compounds with tim23-1 inh. inhibition, % at 20 µM;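 active = inhibition above about 39% in either of two replicate wells at 20 µM, limit read from the data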;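 also: temperature-sensitive tim23-1 mutant grown at 25 °C; 0% = DMSO wells with yeast and 100% = medium wells without yeast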
Numbers without * were called inactive; i = inactive; . = not tested or not shown.

SMILES	tim10-1 inh	Rce1 inhib	TIM10 inh	PfHsp90 set2	tim23-1 inh	tim23-1 conf
COc1cc(C(=O)NCCc2ccc(F)cc2)ccc1OCC(=O)N1CCOCC1	8	i	1	-48	2	.
CCCc1nc2sc3ccccc3c(=O)c2c(=O)n1Cc1ccc(OC)cc1	33	i	18	.	52*	45*
CC1=NN(c2nc3ccccc3[nH]2)C(=O)C1Cc1ccccc1 (stereo not given)	21	i	13	.	67*	56*
O=C(N/N=C/c1ccc2c(c1)OCO2)c1ccccn1	3	i	7	.	31	.
COc1ccc(Sc2nnc(Cc3ccccc3)c3ccccc23)cc1	31	i	28	4	23	.
O=C(NC(=S)NCCc1ccccc1)c1ccccc1F	35	i	33	-44	51*	44*
Cc1ccc(-c2csc3nc(SCC(=O)Nc4ccc(Cl)c(C(=O)O)c4)[nH]c(=O)c23)cc1	1	i	21	-1	0	.
CCc1nc(Nc2cccc(O)c2)c2oc3ccccc3c2n1	9	i	29	5	60*	46*
O=C(Nc1nsc(-c2ccccc2)n1)c1cccs1	33	i	34	13	68*	53*
Cc1cc(C)nc(N2CCCC(C(=O)NC3CC3)C2)n1 (stereo not given)	27	i	-25	-11	13	.
CN1CCN(c2cc(-c3ccccc3)nc3cc(-c4ccc(F)cc4)nn23)CC1	11	i	34	.	55*	43*
Cc1c(Cl)c(C(=O)NNC(=S)Nc2ccc(F)cc2)nn1C	26	i	3	1	6	.
S=C(NCCc1cccc(Cl)c1)NCc1ccccc1	36	i	30	33	56*	34
CCOC(=O)CNc1c(-c2ccc(OC)cc2)nc2ccc(Cl)cn12	13	i	24	-16	53*	48*
COc1ccc(/C=C2\SC(c3ccc(C)cc3)=NC2=O)cc1OC	18	i	4	-24	8	.
COc1cccc(/C=C/C(=O)OCC(=O)N2c3ccccc3NC(=O)C2(C)C)c1	-4	i	-13	-3	-3	.
COc1ccc(Cl)cc1NC(=O)CN(C)C(=O)c1cc(-c2ccncc2)nc2ccccc12	25	i	2	.	21	.
COc1ccc(C(=O)Nc2ccc(Nc3ccccc3)cc2)cc1[N+](=O)[O-]	21	i	0	18	52*	38
Cc1ccc(C(=O)N/C(=C\c2sccc2C)C(=O)NCCCN2CCOCC2)cc1	-8	i	9	-9	-3	.

From PubChem BioAssay
